PubChem BioAssay AID540345 (The Scripps Research Institute Molecular Screening Center, 2011)
Values without a mark were called inactive. How the calls were made is not given here.

Test system: Imidazoline I2
Test: selectivity profile over receptors, transporters, CYPs – biochemical, Ricerca HitProfilingScreen, CYP450, set 2, selectivity assay for GPR7 antagonist project, profiling panel (AID 540345)
Conditions: Ricerca radioligand binding/CYP panel, central, at 10 µM, hits give high values

## COc1ccc(Oc2c(Cl)cnn(C3c4ccccc4-c4ccccc43)c2=O)cc1
  inhibition: 12%
